Records with an inconclusive call do not appear. A number with no mark means an inactive call. Active and inactive are the calls of the source. Unless noted, the call rests on the fitted dose curve; in most records, active means well fitted curve in the direction sought with a large enough effect in the repeat runs; inconclusive means weak or mixed curves; inactive means no such curve, though single readings can be large; an effect the other way counts as inactive or inconclusive.

Assay [1] has as its target Peroxisome proliferator-activated receptor delta (Homo sapiens) (UniProt Q03181). The experiment in a line: qHTS assay to identify small molecule agonists of the peroxisome proliferator-activated receptor delta (PPARd) signaling pathway (AID 743212; calls by dose curve). The essentials:
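Cells expressing a UAS-driven beta-lactamase reporter (PPARd-bla HEK293H) were given test compounds after a 5 h settle and kept at 37 C. Reporter activity was then measured as FRET fluorescence using LiveBLAzer B/G substrate.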
(qHTS replaces the single test concentration by a dilution series.)

A short description of assay [2]: qHTS assay to identify small molecule antagonists of the peroxisome proliferator-activated receptor delta (PPARd) signaling pathway - cell viability counter screen (AID 743213). Further: nearly all actives have a fitted effect of over 50% in size. The essentials: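 HEK293H cells with the PPARd UAS-bla reporter, co-treated 17 h at 37 C with compounds and L165041 (300 nM final), were lysed with CellTiter-Glo. Luminescence indicated viable cell content.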

Assay [3] in a line: qHTS assay to identify small molecule agonists of the farnesoid-X-receptor (FXR) signaling pathway - cell viability counter screen (AID 743218). Further: nearly all actives have a fitted effect of over 45% in size. Further: potency means the concentration at half of the fitted maximal effect. An outline of the steps:
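Viability counter screen in the same wells: CellTiter-Glo luminescence, 30 min room-temperature incubation, measured after the beta-lactamase read. Cells were GeneBLAzer FXR-UAS-bla HEK 293T, compound-treated 16 h at 37C.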

A short description of assay [4]: qHTS assay to identify small molecule antagonists of the farnesoid-X-receptor (FXR) signaling pathway - cell viability counter screen (AID 743221; active means well fitted cell-killing curve with a large enough effect in the repeat runs, not every such curve was filed as active; further: nearly all actives have a fitted effect of over 50% in size). An outline of the steps: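 In GeneBLAzer FXR-UAS-bla HEK 293T cells stimulated with 50 uM chenodeoxycholic acid (final), compounds acted for 16 h at 37 C. Viability was assessed afterwards by CellTiter-Glo luminescence.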

For assay [5], the target named is Vitamin D3 receptor (Homo sapiens) (UniProt P11473). The experiment in a line: qHTS assay to identify small molecule agonists of the vitamin D receptor (VDR) signaling pathway (AID 743222; calls by dose curve). An outline of the steps: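 Agonist mode, beta-lactamase reporter: fluorescence from LiveBLAzer B/G FRET substrate (2 h, room temperature) read after 16 h compound treatment at 37 C of VDR-bla cells, which were pre-incubated 4 h after seeding.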
Vitamin D3 receptor (Homo sapiens), sequence (P11473 whole entry, looked up): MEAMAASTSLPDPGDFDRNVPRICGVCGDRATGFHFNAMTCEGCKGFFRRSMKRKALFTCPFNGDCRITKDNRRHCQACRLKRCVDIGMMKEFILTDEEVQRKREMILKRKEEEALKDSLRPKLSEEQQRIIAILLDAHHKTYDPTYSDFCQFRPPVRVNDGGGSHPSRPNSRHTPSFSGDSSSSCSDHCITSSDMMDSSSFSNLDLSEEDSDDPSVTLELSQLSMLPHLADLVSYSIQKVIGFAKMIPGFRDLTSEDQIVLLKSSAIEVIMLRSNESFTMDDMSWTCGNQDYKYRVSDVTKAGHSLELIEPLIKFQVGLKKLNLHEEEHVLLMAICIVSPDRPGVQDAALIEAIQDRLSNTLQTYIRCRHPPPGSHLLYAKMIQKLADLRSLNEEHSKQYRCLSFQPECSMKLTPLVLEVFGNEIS

For assay [6] the target is unchanged. Nature of the assay: qHTS assay to identify small molecule antagonists of the vitamin D receptor (VDR) signaling pathway (AID 743223; active means well fitted inhibition curve with a large enough effect in the signal ratio in the repeat runs, not every such curve was filed as active; the % refers to the signal ratio). An outline of the steps: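 Agonist 1alpha,25-dihydroxyvitamin D3 (3 nM in well) was added with each compound to VDR-bla cells preincubated 4 h. Cells stood 16 h at 37C, then FRET substrate 2 h at room temperature; fluorescence intensity recorded.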

Assay [7] can be described thus: qHTS assay to identify small molecule agonists of the vitamin D receptor (VDR) signaling pathway - cell viability counter screen (AID 743224). Further: series mostly up to about 63 µM; nearly all actives have a fitted effect of over 50% in size. An outline of the steps:
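Counter screen run in the same wells as the VDR-bla reporter assay: CellTiter-Glo luminescence, 30 min at room temperature, after 16 h compound treatment at 37C of cells pre-plated for 4 h.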

Assay [8] can be described thus: qHTS assay to identify small molecule antagonists of the vitamin D receptor (VDR) signaling pathway - cell viability counter screen (AID 743225). Further: nearly all actives have a fitted effect of over 50% in size. The essentials:
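Luminescent cell viability (CellTiter-Glo) in VDR-bla HEK 293T cells after 16 h compound exposure at 37C in the presence of 3 nM final 1-alpha,25-dihydroxy vitamin D3.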

Assay [9] can be described thus: qHTS assay to identify small molecule agonists of the NFkB signaling pathway (AID 1159509; active means well fitted curve in the direction sought with a large enough effect in the signal ratio in the repeat runs, not every such curve was filed as active; the % refers to the signal ratio; further: series mostly up to about 61 µM). An outline of the steps:
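Agonist activity was read as beta-lactamase-driven FRET change (460 and 530 nm emission, 405 nm excitation) following 1.5 hr substrate loading at room temperature. Beforehand, ME-180 NFkB-bla reporter cells were treated with compounds for 5 hr at 37 C.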

Assay [10] can be described thus: qHTS assay to identify small molecule agonists of the endoplasmic reticulum stress response signaling pathway - cell viability counter screen (AID 1159517; calls by dose curve). The essentials: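 Cpd-treated ESRE-bla HeLa (5 hr, 37 C) → LiveBLAzer 2 hr RT → CellTiter-Glo 30 min RT → luminescence.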
A short description of assay [11]: qHTS assay to identify small molecule antagonists of the retinoid-related orphan receptor gamma (ROR-gamma) signaling pathway - cell viability counter screen (AID 1159520). Further: nearly all actives have a fitted effect of over 50% in size. An outline of the steps: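 Tet-on ROR gamma CHO cells (1,000/well) were plated 4 hr, given compounds in DMSO for 2 hr at 37 C, then induced with 1 uM final doxycycline for 16 hr. Viability was read as ATP by CellTiter-Glo luminescence after 30 min.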

Assay [12] addresses Nuclear receptor ROR-gamma (Homo sapiens) (UniProt P51449). Nature of the assay: qHTS assay to identify small molecule antagonists of the retinoid-related orphan receptor gamma (ROR-gamma) signaling pathway (AID 1159521). The essentials: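 CHO cells expressing RORγ under a TET-on promoter, luciferase under RORE control. Dox 1 uM final, 16 h; compounds added 2 h prior. Luminescence decrease measured.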

The nature of assay [13]: qHTS assay to identify small molecule agonists of the AP-1 signaling pathway - cell viability counter screen (AID 1159525; calls by dose curve; further: nearly all actives have a fitted effect of over 55% in size). An outline of the steps: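 Each titration point was normalised to DMSO and tetra n-octyl ammonium bromide controls. The read was Cell Titer Glo luminescence after 30 min at RT, following 5 h compound exposure of ME-180 AP-1-bla cells at 37 °C.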
Assay [14] is described as follows: qHTS assay to identify small molecule agonists of the AP-1 signaling pathway (AID 1159526; calls by dose curve).
A short description of assay [15]: qHTS assay to identify small molecule agonists of the endoplasmic reticulum stress response signaling pathway (AID 1159516; active means well fitted activation curve with a large enough effect in the signal ratio in the repeat runs, not every such curve was filed as active; the % refers to the signal ratio). The essentials:
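Ratiometric FRET readout (405 nm excitation; 460 and 530 nm emission) of a beta-lactamase gene driven by the ER stress response element, after 2 hr substrate loading. HeLa ESRE-bla cells were seeded overnight and treated with compounds for only 5 hr at 37 C.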

Assay [16] addresses Peroxisome proliferator-activated receptor delta (Homo sapiens) (UniProt Q03181). Nature of the assay: qHTS assay to identify small molecule antagonists of the peroxisome proliferator-activated receptor delta (PPARd) signaling pathway (AID 743215; active means well fitted inhibition curve with a large enough effect in the signal ratio in the repeat runs, not every such curve was filed as active; the % refers to the signal ratio;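 further: cells stimulated with agonist L165041 at 300 nM final during compound exposure; series mostly up to about 62 µM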). An outline of the steps:
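Agonist L165041 (300 nM final) added with compound to PPARd-bla HEK293H UAS-bla reporter cells; 17 h incubation at 37 C. Read-out: LiveBLAzer FRET substrate, 2 h at room temperature, fluorescence intensity.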

Assay [17] concerns the target Bile acid receptor (Homo sapiens) (UniProt Q96RI1). The experiment in a line: qHTS assay to identify small molecule antagonists of the farnesoid-X-receptor (FXR) signaling pathway (AID 743217; active means well fitted inhibition curve with a large enough effect in the signal ratio in the repeat runs, not every such curve was filed as active; the % refers to the signal ratio). An outline of the steps:
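Antagonist mode: chenodeoxycholic acid at 50 uM final stimulates a UAS-driven beta-lactamase reporter in HEK 293T FXR-bla cells during 16 h, 37C compound exposure. Read-out is FRET substrate fluorescence after 2 h at room temperature.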

A short description of assay [18]: qHTS assay to identify small molecule agonists of the peroxisome proliferator-activated receptor delta (PPARd) signaling pathway - cell viability counter screen (AID 743211). Further: nearly all actives have a fitted effect of over 55% in size. The essentials: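 Luminescent ATP viability assay (CellTiter-Glo, 30 min RT) in UAS-bla HEK293H cells carrying the PPAR delta reporter construct, 3000 cells/well, after a 17 h compound treatment at 37 C.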

In assay [19] the target is Bile acid receptor (Homo sapiens) (UniProt Q96RI1). The experiment in a line: qHTS assay to identify small molecule agonists of the farnesoid-X-receptor (FXR) signaling pathway (AID 743220; active means well fitted activation curve with a large enough effect in the signal ratio in the repeat runs, not every such curve was filed as active; the % refers to the signal ratio). An outline of the steps:
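FXR-UAS-bla HEK 293T cells carrying a UAS-driven beta-lactamase reporter were plated for 5 h at 37C/5% CO2, then exposed to DMSO-dissolved Tox21 10K compounds for 16 h at 37C. A LiveBLAzer B/G FRET substrate was loaded for 2 h at room temperature before fluorescence reading.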

Peroxisome proliferator-activated receptor delta (Homo sapiens), sequence (Q03181 whole entry, looked up): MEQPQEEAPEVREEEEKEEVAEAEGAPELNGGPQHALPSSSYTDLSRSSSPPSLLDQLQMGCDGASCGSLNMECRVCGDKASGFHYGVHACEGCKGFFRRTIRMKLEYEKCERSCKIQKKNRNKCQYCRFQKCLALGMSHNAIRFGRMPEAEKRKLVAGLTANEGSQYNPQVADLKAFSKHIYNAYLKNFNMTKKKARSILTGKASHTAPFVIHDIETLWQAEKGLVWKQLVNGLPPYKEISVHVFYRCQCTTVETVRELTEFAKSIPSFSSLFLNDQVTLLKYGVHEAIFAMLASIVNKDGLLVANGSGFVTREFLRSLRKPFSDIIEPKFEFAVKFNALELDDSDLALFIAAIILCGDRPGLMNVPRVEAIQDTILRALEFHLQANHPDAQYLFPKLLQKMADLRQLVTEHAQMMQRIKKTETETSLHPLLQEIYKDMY
Bile acid receptor (Homo sapiens), sequence (Q96RI1 whole entry, looked up): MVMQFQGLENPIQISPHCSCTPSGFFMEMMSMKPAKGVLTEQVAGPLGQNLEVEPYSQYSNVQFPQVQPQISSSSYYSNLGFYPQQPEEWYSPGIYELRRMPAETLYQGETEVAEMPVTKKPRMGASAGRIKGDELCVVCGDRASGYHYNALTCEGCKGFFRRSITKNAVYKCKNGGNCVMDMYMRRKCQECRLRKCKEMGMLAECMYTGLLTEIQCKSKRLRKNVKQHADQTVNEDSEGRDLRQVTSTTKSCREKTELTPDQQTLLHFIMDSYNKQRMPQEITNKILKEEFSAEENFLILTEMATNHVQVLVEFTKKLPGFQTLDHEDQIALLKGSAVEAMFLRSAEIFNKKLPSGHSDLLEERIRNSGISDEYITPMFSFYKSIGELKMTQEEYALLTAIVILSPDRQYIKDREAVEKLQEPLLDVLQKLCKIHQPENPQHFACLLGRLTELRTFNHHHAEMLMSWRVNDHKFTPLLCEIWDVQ

Turning to `CCCCOC(=O)CCCCC(=O)OCCCC`, the call in assay [1], in [5], in [6], in assay [9] and in assay [14] was inactive. In addition, the Potency result in [2], in assay [3], in [4], in [7], in assay [8] and in [10] was “inactive” throughout. Besides, the Potency result in [11], in [12] and in [13] was “inactive” throughout.
In the case of `CS(=O)(=O)c1ccc([C@@H](C[C@H]2CCC(=O)C2)C(=O)Nc2cnccn2)cc1Cl`, the call in assay [1], in [5], in [9] and in [14] was inactive. Besides, the Potency result in assay [3], in assay [4], in assay [7], in assay [15], in [11] and in assay [12] was “inactive” throughout. In addition, in assay [13], the Potency result was “inactive”.
For the compound `CCC(=O)OCc1ccc(OC)cc1`, the outcome in [1], in [17], in assay [5], in [6], in assay [9] and in assay [14] was inactive. Further, the Potency entry in [2], in assay [16], in assay [3], in [4], in [7] and in [10] was “inactive” throughout. The Potency result in assay [11] and in [13] was “inactive” in each case.
With `C=CC(=O)O`, the Potency result in [18], in assay [2], in [3], in assay [4], in assay [7] and in [8] was “inactive” in each case. The Potency entry in assay [15], in assay [11], in assay [12] and in [13] was “inactive” in each case. Further, the call in assay [1], in assay [5], in [6], in assay [9] and in assay [14] was inactive.
In the case of `COC(C)(C)OC`, the Potency entry in [18], in assay [3], in assay [19], in [4], in assay [7] and in assay [15] was “inactive” each time. Also, the Potency entry in assay [11], in assay [12] and in [13] was “inactive” each time. Moreover, the compound was called inactive in assay [1], in assay [17], in [5], in [6], in [9] and in [14].
As to `CCNc1nc(N)nc(Cl)n1`, the Potency entry in assay [18], in [16], in assay [3], in assay [4], in assay [7] and in assay [8] was “inactive” throughout. Further, the Potency entry in assay [15], in assay [11] and in assay [13] was “inactive” in each case. Further, the call in assay [1], in assay [5], in assay [9] and in assay [14] was inactive.
Turning to `CC[C@H]1OC(=O)[C@H](C)[C@@H](O[C@H]2C[C@@](C)(OC)[C@@H](O)[C@H](C)O2)[C@H](C)[C@@H](O[C@@H]2O[C@H](C)C[C@H](N(C)C)[C@H]2O)[C@](C)(O)C[C@@H](C)C(=O)[C@H](C)[C@@H](O)[C@]1(C)O`, the Potency result in assay [18], in assay [2], in assay [3], in [4], in assay [7] and in [8] was “inactive” throughout. Also, the Potency entry in assay [15], in [11], in assay [12] and in assay [13] was “inactive” in each case. Also, the call in assay [6], in assay [9] and in [14] was inactive.
Turning to `COc1ccc(-c2cc(=S)ss2)cc1`, the Potency entry in [18], in assay [2], in assay [3], in assay [4], in [7] and in assay [8] was “inactive” throughout. For the same compound, the Potency result in assay [15], in assay [11], in assay [12] and in assay [13] was “inactive” throughout. The call in assay [6] and in assay [9] was inactive.
For the compound `CCN(CC)CCOc1ccccc1C(=O)CCc1ccccc1`, the compound was classed as inactive in [17], in assay [5], in assay [6] and in [9]. For the same compound, the Potency in assay [3] is 11.9 µM (active). For the same compound, the Potency entry in assay [19], in [7], in assay [8], in [15], in [11] and in assay [12] was “inactive” throughout. Also, the Potency result in [13] was “inactive”.
Regarding `BrC(Br)C(Br)Br`, the Potency result in assay [18], in assay [2], in assay [16], in assay [3], in assay [4] and in [7] was “inactive” throughout. Further, the Potency entry in [8], in assay [15], in assay [11], in [12] and in assay [13] was “inactive” each time. Also, the outcome in [1], in [6], in assay [9] and in [14] was inactive.

Source of the values: PubChem BioAssay (Tox21).
